Records with an inconclusive call do not appear. A call without a number means that no potency is given here. Active and inactive are the calls of the source. The call rests on the fitted dose curve; in most records, active means well fitted inhibition curve with a large enough effect; inconclusive means small, poorly fitted or top-dose-only effect; inactive means no such curve, though single readings can be large or run the other way.
Potency means the concentration at half of the fitted maximal effect.

M-phase phosphoprotein 8 (Homo sapiens), sequence (Q99549 whole entry, looked up): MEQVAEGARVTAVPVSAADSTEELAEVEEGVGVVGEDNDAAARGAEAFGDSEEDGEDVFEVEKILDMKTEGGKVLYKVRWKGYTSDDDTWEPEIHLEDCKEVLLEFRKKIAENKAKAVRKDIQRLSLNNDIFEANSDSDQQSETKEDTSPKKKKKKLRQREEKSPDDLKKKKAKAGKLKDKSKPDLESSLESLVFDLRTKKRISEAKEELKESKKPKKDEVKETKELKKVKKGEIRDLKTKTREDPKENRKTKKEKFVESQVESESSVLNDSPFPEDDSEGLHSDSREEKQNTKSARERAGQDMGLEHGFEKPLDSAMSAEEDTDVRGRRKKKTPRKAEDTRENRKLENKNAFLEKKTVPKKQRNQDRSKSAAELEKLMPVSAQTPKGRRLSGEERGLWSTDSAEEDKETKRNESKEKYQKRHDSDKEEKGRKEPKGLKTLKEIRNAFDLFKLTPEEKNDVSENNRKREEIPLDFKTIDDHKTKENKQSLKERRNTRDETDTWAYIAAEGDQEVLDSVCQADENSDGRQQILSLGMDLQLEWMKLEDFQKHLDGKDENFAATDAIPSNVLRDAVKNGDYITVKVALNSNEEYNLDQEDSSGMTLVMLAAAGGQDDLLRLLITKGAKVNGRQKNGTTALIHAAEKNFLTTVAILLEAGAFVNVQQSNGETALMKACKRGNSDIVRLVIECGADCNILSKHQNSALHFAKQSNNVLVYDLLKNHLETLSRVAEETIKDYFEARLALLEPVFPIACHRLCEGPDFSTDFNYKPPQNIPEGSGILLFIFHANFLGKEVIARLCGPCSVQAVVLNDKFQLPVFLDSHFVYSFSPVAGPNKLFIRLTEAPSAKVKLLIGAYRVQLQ

For the assay, the target named is M-phase phosphoprotein 8 (Homo sapiens) (UniProt Q99549). Description: qHTS Validation Assay for Inhibitors for MPP8 Chromodomain Interactions with Methylated Histone Tails (AID 488949). Further: nearly all actives have a fitted effect of over 55% in size. To be noted: AlphaScreen MPP8 binding to H3K9me3 peptide; series mostly up to 114 µM. The source says:
As our understanding of epigenetics expands, it is becoming clear that players in this field are potential targets for drug development. This area of epigenetic therapy has established applications for the treatment of cancer and neurological diseases. We have been involved in this field for a number of years and have performed high-throughput screens to identify the first small molecule inhibitors of protein methyltransferases. These methyltransferases target multiple substrates, and thus regulate many arms of an epigenetic pathway. The methylation of different substrates often generates docking sites for effector proteins that harbor binding domains (chromo, tudor, PHD, MBT and ANK repeats). It has been proposed that the binding sites generated for different proteins by these post-translational modifcations mediate downstream effects on chromatin. Consistent with this theory, di- and tri-methylation of histone H3K9 facilitates the binding of heterochromatin protein HP1. The HP1 protein harbors a chromodomain that is responsible for the methyl-dependent interaction between HP1 and lysine 9 of histone H3. HP1 was first described in flies as a heterochromatin associated protein that can regulate gene silencing. It harbors a chromodomain that binds H3K9me3. In addition, it harbors a chromoshadow domain that interacts with a large number of proteins that are involved in heterochromatin formation and gene repression. There are three highly related HP1 isoforms. All three variants are associated with pericentric heterochromatin and it is not clear whether they have specific or redundant functions. MPP8 is also involved in the repression of gene in euchromatic regions (unpublished data) and like HP1 its chromodomain binds H3K9me3. MPP8 harbors an ankyrin repeat region that is likely involved in binding and recruiting interacting proteins with transcriptional repressive function, much like the chromoshadow domain of HP1 does. We hypothesize that by inhibiting specific protein-protein interactions we will be able to develop compounds that block a single arm of an epigenetic pathway. The specificity attained by blocking a single protein-protein interaction will be far greater than that attained by blocking the enzyme that regulates one of many interactions. Low-affinity protein-protein interactions (Kd in the single- to double-digit micromolar range) such as those discussed here have been very difficult to assay by traditional techniques such as fluorescence polarization or fluorescence resonance energy transfer. We have developed a sensitive chemiluminescence-based assay (Quinn, et al. 2009), which serves as the starting point for this project. The following is a validation assay to identify lead compounds that can block methyl-dependent protein-protein interactions (specifically MPP8), which can be used as probes to analyze these methyl-driven interactions and perhaps even developed into targeted epigenetic therapies. Assay Provider: Mark T. Bedford, MD Anderson Screening Center PI: Austin, C.P. Screening Center: NIH Chemical Genomics Center [NCGC]
To each well, 2 uL of MPP8 protein (final 50 nM) and 1 uL biotinylated histone peptide trimethylated at Lys9 [b-H3(1-18)K9me3] (final 50 nM) was added in 1x PBS buffer, pH 7.4, containing 0.01% Tween-20 using a nanoliter dispenser. Formation of a protein-peptide complex proceeded at room temperature for 30 min. A Kalypsys pin-tool was employed to transfer 23 nL of library compound solution in DMSO to each well. Aurintricarboxylic acid (ATA) was used as an intraplate control with a 12-point titration in duplicate. Following a 30 min incubation of the protein-peptide complex with compounds at room temperature, a mixture of 40 ug/mL each streptavidin-coated donor and nickel chelate acceptor AlphaScreen beads (final 10 ug/mL) was added in a 1 uL dispense for a final volume of 4 uL. Plates were incubated protected from the light for 30 min at room temperature. […]
(In general: Quantitative high-throughput screening tests each substance at several concentrations.)
With `Cc1cn([C@H]2C[C@@H](N=[N+]=[N-])[C@@H](CO)O2)c(=O)[nH]c1=O`, the Potency entry was “inactive”. As for `OC[C@H]1O[C@@H](n2cnc3c(N[C@H]4CC5CCC4C5)ncnc32)[C@H](O)[C@@H]1O` (stereo not given in full), the Potency entry was “inactive”. As to `O=C(Cc1ccc(Cl)c(Cl)c1)OCCN1CCCC1`, the Potency entry was “inactive”.

Turning to `Nc1nc(SCc2ccc([N+](=O)[O-])cc2)c2ncn([C@@H]3O[C@H](CO)[C@H](O)[C@H]3O)c2n1`, the Potency result is “inactive”. The entry for `CCCC(=O)NCCc1c2n(c3ccc(OC)cc13)Cc1ccccc1-2` is “inactive”; for `NC(=NCCC[C@H](N)C(=O)O)NO` it is “inactive”. Regarding `CN1CCc2cc(Cl)c(O)cc2C(c2ccccc2)C1` (stereo not given), the Potency result was “inactive”. Consider `CNCC[C@@H](Oc1ccc(C(F)(F)F)cc1)c1ccccc1`, for which the Potency entry was “inactive”. In the case of `CN(C)C1C(=O)C(C(N)=O)=C(O)[C@@]2(O)C(=O)C3=C(O)c4c(O)ccc(Cl)c4[C@@H](O)C3C[C@@H]12` (stereo not given in full), the Potency entry was “inactive”.

On to `NCC1OC(O[C@@H]2[C@H](O)[C@@H](OC3C(O)C(N)CC(N)C3OC3OC(CO)C(O)C(O)C3N)O[C@@H]2CO)C(N)C(O)C1O` (stereo not given in full), for which the Potency entry was “inactive”. For `COC(=O)c1c(-c2cc(OC)c(OC)c(OC)c2)c2ccc(OCc3ccccn3)cc2c(=O)n1-c1ccc(N)cc1`, the Potency is 28.2 µM (active). On to `CN=C(N)NCCCC(N)C(=O)O` (stereo not given), for which the Potency result was “inactive”. With `O=[N+]([O-])c1ccc(CSc2ncnc3c2ncn3[C@@H]2O[C@H](CO)[C@H](O)[C@H]2O)cc1`, the Potency result was “inactive”. The entry for `C[C@H]1CC2[C@@H]3CCC4=CC(=O)C=C[C@]4(C)[C@@]3(F)[C@@H](O)C[C@]2(C)[C@@]1(O)C(=O)CO` (stereo not given in full) is “inactive”. The entry for `O=C(O)CC[C@H](NC(=O)c1ccccc1C(=O)O)C(=O)O` is “inactive”; for `COc1c2c(nc3ccccc13)OC(C(C)(O)CO)C2` (stereo not given) it is “inactive”.

`NC(=O)C1=CN(C2OC(COP(=O)(O)OP(=O)(O)OC[C@H]3O[C@@H](n4cnc5c(N)ncnc54)[C@H](OP(=O)(O)O)[C@H]3O)C(O)C2O)C=CC1` (stereo not given in full): the Potency entry was “inactive”. For `CCSC(N)=Nc1ccc(C(F)(F)F)cc1` the value was “inactive”; for `CCCCCCCCCCCCCCC/C=C/[C@@H](O)[C@H](NC(=O)CCCCCCCCCCCCC)OC` (tested in a mixture with another compound), “inactive”; for `CC(N)=NCCCC(N)C(=O)O` (stereo not given), “inactive”. The entry for `COc1cc2c(cc1OC)C(c1ccccc1)CN(C)CC2` (stereo not given) is “inactive”; for `CNC(=O)[C@H]1O[C@@H](n2cnc3c(NCc4cccc(I)c4)ncnc32)[C@H](O)[C@H]1O` it is “inactive”. As for `CNc1ncnc2c1ncn2[C@@H]1O[C@H](CO)[C@H](O)[C@H]1O`, the Potency entry was “inactive”. Take `CSc1nc(N)c2ncn([C@@H]3O[C@H](COP(=O)(O)OP(=O)(O)OP(=O)(O)O)[C@H](O)[C@H]3O)c2n1`: the Potency entry is “inactive”. For `CSc1nc(N)c2ncn([C@@H]3O[C@H](COP(=O)(O)OP(=O)(O)O)[C@H](O)[C@H]3O)c2n1` the value was “inactive”. With `N=C(N)SCCc1cccc(CCSC(=N)N)c1`, the Potency entry is “inactive”. For `C[C@H](Cc1ccccc1)Nc1ncnc2c1ncn2[C@@H]1O[C@H](CO)[C@H](O)[C@H]1O`, the Potency result was “inactive”. For the compound `OC[C@H]1O[C@@H](n2cnc3c(NC4CCCC4)ncnc32)[C@H](O)[C@H]1O`, the Potency result is “inactive”. The entry for `CNC(=O)[C@H]1O[C@@H](n2cnc3c(NCc4ccc(N)cc4)ncnc32)[C@H](O)[C@H]1O` is “inactive”. For the compound `OC[C@H]1O[C@@H](n2cnc3c(Nc4ccccc4)ncnc32)[C@H](O)[C@H]1O`, the Potency result was “inactive”. For `CC(=O)[C@@]1(O)CC[C@H]2C3CCC4=CC(=O)CC[C@]4(C)C3CC[C@@]21C` (stereo not given in full) the value was “inactive”; for `CC(C)CN(C)c1nc(N)c(C(=O)N=C(N)N)nc1Cl`, 44.7 µM (active); for `NCCCCNS(=O)(=O)c1cccc2c(Cl)cccc12`, “inactive”. The entry for `COc1cc(=O)n(C)c2c(OCC(O)C(C)(C)O)cccc12` (stereo not given) is “inactive”; for `C[C@]12CCC(=O)C=C1CC[C@@H]1C2[C@@H](O)C[C@@]2(C)[C@H]1CC[C@]2(O)C(=O)CO` (stereo not given in full) it is “inactive”; for `N[C@H](Cc1ccc(O)c(O)c1)C(=O)O` it is 17.8 µM (active). `NCCNC(=O)c1ccc(Cl)cc1`: the Potency entry is “inactive”. For `CCn1c(=O)c2[nH]c(-c3ccccc3)nc2n(CC)c1=O` the value was “inactive”; for `Nc1nc2c(nc(Br)n2C2O[C@H]3COP(=O)(O)O[C@@H]3C2O)c(=O)[nH]1` (stereo not given in full), “inactive”. In the case of `CC(C)C1NC(=O)[C@H](CCCCN)NC(=O)[C@@H](Cc2c[nH]c3ccccc23)NC(=O)[C@H](Cc2ccc(O)cc2)NC(=O)[C@H](C)N(C)C(=O)[C@H](Cc2ccccc2)NC1=O` (stereo not given in full), the Potency entry was “inactive”.

These data come from PubChem BioAssay (NCATS).
